Test results as given in PubChem BioAssay (NCATS).
Inconclusive results are not listed. A call without a number means that no potency is given here. Unmarked numbers belong to inactive results. Calls of active or inactive are those of the source. The call rests on the fitted dose curve; in most records, active means well fitted curve in the direction sought with a large enough effect; inconclusive means small, poorly fitted or top-dose-only effect, or another doubt; inactive means no such curve, though single readings can be large; an effect the other way counts as inactive or inconclusive.

Assays:
[1] = target: Cellular tumor antigen p53 (Homo sapiens) (UniProt P04637); experiment: Primary qHTS for small molecule compounds that upregulate eGFP-tagged delta133p53alpha (in N-terminal) cells. (AID 2060322); conditions: NCI-H358 eGFP-delta133p53alpha fluorescence, 24 h; activation: hits give high values; further: nearly all actives have a fitted effect of over 75% in size; further: potency means the concentration at half of the fitted maximal effect; on activation: series mostly up to about 56 µM
Chain of Cellular tumor antigen p53 (Homo sapiens) (P04637 whole entry, looked up): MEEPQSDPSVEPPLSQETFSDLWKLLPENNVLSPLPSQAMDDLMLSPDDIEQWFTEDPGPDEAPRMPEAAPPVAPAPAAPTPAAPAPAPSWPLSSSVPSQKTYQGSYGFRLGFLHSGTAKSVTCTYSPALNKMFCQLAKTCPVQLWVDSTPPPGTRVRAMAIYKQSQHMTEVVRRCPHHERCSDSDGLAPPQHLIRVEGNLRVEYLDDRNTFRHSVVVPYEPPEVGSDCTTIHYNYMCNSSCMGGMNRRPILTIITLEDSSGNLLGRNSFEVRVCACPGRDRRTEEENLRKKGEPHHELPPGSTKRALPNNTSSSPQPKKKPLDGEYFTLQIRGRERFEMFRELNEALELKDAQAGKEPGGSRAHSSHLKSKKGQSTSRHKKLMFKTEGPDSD
Procedure, shortened: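 NCI-H358 cells pre-induced 24 h with 10 ng/ml doxycycline to express N-terminal eGFP-delta133p53alpha, then dosed 24 h at 37C without doxycycline; fixed, Hoechst-stained, GFP intensity by laser scanning cytometry, normalized to DMSO (0%) and 57.5 uM 5-azacytidine (100%).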

[2] = target: Aldehyde dehydrogenase, mitochondrial (Homo sapiens) (UniProt P05091); experiment: qHTS for Inhibitors of the Aldehyde Dehydrogenase Family (ALDH2) Primary screen (AID 2061308); further: nearly all actives have a fitted effect of over 55% in size
[3] = target: Retinaldehyde dehydrogenase 3 (Homo sapiens) (UniProt P47895); experiment: qHTS for Inhibitors of the Aldehyde Dehydrogenase Family (ALDH1A3) Primary screen (AID 2061315)

SMILES	activation [1]	Potency [2]	Potency [3]	activity change, negative = inhibition [2]	activity change, negative = inhibition [3]	Potency [1]
CC(=O)OC1CCC2(C)C(CCC3(C)C2CC=C2C4C(C)C(C)CCC4(C)CCC23C)C1(C)C(=O)O (stereo not drawn)	-6.11%	inactive	inactive			
C=C1C(OC2OC(CO)C(O)C(O)C2O)CC2C(C)(C)C(O)CCC2(C)C1CC/C(C)=C\COC(=O)CC(=O)O (stereo not drawn)	0.763%	inactive	inactive			
CC(C)(C)c1nnc(NS(=O)(=O)c2ccccc2)s1	11.7%	inactive	inactive			
O=C(O)Cc1cc(I)c(Oc2ccc(O)c(I)c2)c(I)c1	2.39%	inactive	inactive			
O=C(Nc1cccc([N+](=O)[O-])c1)c1cccc(S(=O)(=O)N2CCCCCC2)c1	1.67%	inactive	inactive			
C[C@@H]1CC[C@]2(C(=O)O[C@@H]3O[C@H](CO)[C@@H](O)[C@H](O)[C@H]3O)CC[C@]3(C)C(=CCC4[C@@]5(C)C[C@@H](O)[C@H](O)[C@@](C)(C(=O)O[C@H]6[C@H](O)C[C@@]7(C)C(CC[C@]8(C)C7CC=C7[C@H]9[C@](C(=O)O[C@@H]%10O[C@H](CO)[C@@H](O)[C@H](O)[C@H]%10O)(CC[C@@H](C)[C@@]9(C)O)CC[C@]78C)[C@@]6(CO)C(=O)O)C5CC[C@]43C)[C@@H]2[C@]1(C)O (stereo partly drawn)	0%			-16.3% [at 11.2 µM]	-6.62% [at 11.2 µM]	
C/C=C/C=C/C1=C2C(=O)C3(C)C4C(C(=O)CC(O)/C=C/C)=C(O1)C1(C)C2C2(C)OC1(O)C4(C)OC23O (stereo not drawn)	-2.68%	inactive	inactive			
COc1cc2c(cc1O)CC(O)(CO)C(CO)C2c1ccc(OC2OC(CO)C(O)C(O)C2O)c(OC)c1 (stereo not drawn)	-31.3%	inactive	inactive			
CC(=O)OC[C@]12[C@H](OC(C)=O)[C@H](OC(=O)c3ccccc3)[C@@H]3[C@@H](OC(C)=O)[C@]1(OC3(C)C)[C@H](C)C[C@H](OC(=O)c1ccccc1)[C@@H]2OC(=O)c1ccccc1	-31.3%	inactive	inactive			
CC(C)/C=C1\NC(=O)C(C(C)C)n2c1nc1ccccc1c2=O (stereo not drawn)	-10.7%	inactive	inactive			
COC(=O)[C@@H](O)[C@H]1[C@@]2(C)CC3(O)[C@@H](C(=O)[C@H]2O)[C@]24O[C@]25CC(=O)O[C@@H](c2ccoc2)[C@]5(C)CCC4[C@]13C (stereo partly drawn)	-13%	inactive	inactive			
C=C(C(=O)O)C1CCC2(C)CCCC(C)(O)C2C1 (stereo not drawn)	-5.36%	inactive	inactive			
CC(=O)OC[C@@]12[C@H](O)C[C@]3(C)C(=CCC4[C@@]5(C)CC[C@H](O[C@@H]6O[C@H](C(=O)O)[C@@H](O[C@@H]7O[C@H](CO)[C@@H](O)[C@H](O)[C@H]7O)[C@H](O)[C@H]6O[C@@H]6O[C@H](CO)[C@@H](O)[C@H](O)[C@H]6O)[C@](C)(CO)C5CC[C@]43C)[C@@H]1CC(C)(C)[C@@H](OC(C)=O)[C@@H]2O (stereo partly drawn)	-4.58%	inactive	inactive			
C=CC1(C)C=C2CCC3C(C)(C)C(O[C@@H]4O[C@@H](CO)[C@H](O)[C@H]4O)CCC3(C)C2CC1O[C@@H]1O[C@H](C)[C@H](O)[C@H](O)[C@H]1O (stereo partly drawn)	0.763%	inactive	inactive			
CC[N+]1(CC)CCC(=C(c2ccccc2)c2ccccc2)C1C (stereo not drawn)	-5.67%	inactive	inactive			
CCOc1ccc(S(=O)(=O)N2CCCCCC2)c2ccccc12	-13.7%	inactive	inactive			
C=C1C(=O)OC2/C=C(\C)CC3C=C(CC/C=C(\C)CCC12)C(=O)O3 (stereo not drawn)		inactive	inactive			6.59 µM (active)
C[C@@H]1CN(Cc2ccccc2)C[C@H]1c1nc2c(cnn2C2CCOCC2)c(=O)[nH]1	18.8%	inactive	inactive			
C=CCc1ccc(O[C@@H]2O[C@H](CO)[C@@H](O)[C@H](O)[C@H]2O)c(O[C@@H]2O[C@H](CO)[C@@H](O)[C@H](O)[C@H]2O)c1	-13.7%	inactive	inactive			
C#CCCCn1cc(-c2cccc3c2N[C@H](C)CC(=O)N3)cn1	8.93%	inactive	inactive			
CCC(C)C(C(=O)O)N1Cc2c(OCC=C(C)C)c(C)c(OC)c(C(=O)O)c2C1=O (stereo not drawn)	5.34%	inactive	inactive			
